Nrf2 inh: Nrf2 pathway inhibition | A549 ARE-Fluc reporter, luciferase luminescence, 18-24 h | Potency, µM (series often up to 46 µM), most hits filed as inhibitors | 2.1% of 360,000 active; note: nearly all actives have a fitted effect of over 60% in size
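Cells were seeded and rested 2 h, then exposed to compounds for 18-24 h. CellTiter-Fluor was read first as a viability measure. BugLite was added 15 min before the final luminescent read of ARE-luciferase activity in A549 cells.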
LDHA inh: LDHA (human) enzyme inhibition | 0.15% of 480,000 active | activity change, % (values are at about 110 or 230 µM) | P00338 | AID 1347041 | purified LDHA, NADH/diaphorase-resazurin fluorescence; hits give low values; in the data active = activity change below about -30%; inconclusive = mostly about -25% to -30%
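Remaining NADH was detected by diaphorase (0.133 mg/mL) converting 37 µM resazurin to fluorescent resorufin, read at 0 and 20 minutes. The preceding 5-minute room-temperature reaction used 2 nM LDHA, 0.2 mM sodium pyruvate and 0.06 mM NADH at pH 7.4.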
ALOX12 inh: blocks human arachidonate 12S-lipoxygenase; P18054; purified 12hLO, xylenol orange hydroperoxide absorbance; Potency, µM (series often up to 108 µM), hits mostly inhibitors; 1.1% of 580,000 active
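Purified human 12hLO (150 nM final) in 25 mM Hepes, 0.01% Triton X-100, pH 7.0 was preincubated 15 min at room temperature with compound. Then 40 uM arachidonic acid was added, 30 min. Hydroperoxide was read by Fe-XO absorbance ratio 573/405 nm.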
ERG Ets-DNA blk: blocks human ERG Ets domain binding to DNA; P11308; fluorescence polarization, His-ERG Ets domain / labelled DNA; Potency, µM (titrated, usually from 76.9 µM), most hits filed as inhibitors; 0.028% of 370,000 active; AID 624246; active = well fitted inhibition curve with a large enough effect in the polarisation, with a control signal flat; inconclusive = small, poorly fitted or top-dose-only effect, or effect the other way, or a change in a side signal; inactive = no such curve, though single readings can be large or run the other way; the % refers to the polarisation;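 note: polarization taken with two DNA probes labelled with fluorescein and Texas red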
Target sequence (P11308 whole entry, looked up, the tested form may be a part): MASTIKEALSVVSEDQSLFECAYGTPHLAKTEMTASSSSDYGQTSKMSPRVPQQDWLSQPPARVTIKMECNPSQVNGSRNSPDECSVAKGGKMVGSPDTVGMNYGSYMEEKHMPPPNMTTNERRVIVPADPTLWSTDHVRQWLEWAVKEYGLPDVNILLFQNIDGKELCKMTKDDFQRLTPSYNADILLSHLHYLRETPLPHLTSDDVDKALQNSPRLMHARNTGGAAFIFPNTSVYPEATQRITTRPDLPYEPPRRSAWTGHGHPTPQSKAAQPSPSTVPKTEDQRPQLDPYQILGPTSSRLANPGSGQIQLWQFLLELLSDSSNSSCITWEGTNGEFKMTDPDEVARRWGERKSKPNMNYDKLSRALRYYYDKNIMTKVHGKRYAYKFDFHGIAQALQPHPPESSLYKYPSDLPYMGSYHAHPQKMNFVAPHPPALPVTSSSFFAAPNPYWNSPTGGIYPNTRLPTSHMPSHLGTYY
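His-tagged ERG Ets domain (1 uM in the protein solution; 300mM KCl, 50mM Tris-HCl, 1mM EDTA, 1mM DTT, pH 7.5) received compound, then a probe mix of 5 nM fluorescein-DNA and 100nM Texas-615-DNA. Fluorescence polarization was read for both dyes.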
A549 viability: A549 cytotoxicity, counter-screen for Nrf2 inhibitors | Potency, µM (top dose mostly 46 µM), most hits filed as inhibitors | 0.16% of 390,000 active | A549 ARE-Fluc cells, CellTiter-Fluor viability, 18-24 h | AID 504648
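Cytotoxicity counterscreen: CellTiter-Fluor fluorescence was measured in A549 ARE_Fluc cells after 18-24 h of compound exposure in a concentration series. The subsequent BugLite luminescent read reports ARE-luciferase activity.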
Nrf2 activator: activators of Nrf2 (ARE) signaling; 0.31% of 410,000 active; AREc32 ARE-luciferase reporter (MCF7-derived line), luminescence, 24 h; Potency, µM (highest dose often 46.1 µM), actives largely listed as activators; note: nearly all actives have a fitted effect of over 65% in size
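AREc32 cells carrying an ARE-driven firefly luciferase reporter were seeded at 1000 cells/well in OPTI-MEM with 5% FBS, then exposed to compound for 24 hr at 37 deg C. Luminescence was read with Steady-Glo after 30 min at RT.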
Hits are given with their value; - = inactive; ? = inconclusive; . = not tested or not shown; ! = not confirmed by another sample; [ ] = dose if it differs, or a comment. Only some compounds are listed: those with a hit (about 2.7% of all), similar ones and a draw of the others. Unless noted, calls come from the whole dose curve; as a rule, active = well fitted curve in the direction sought with a large enough effect; inconclusive = small, poorly fitted or top-dose-only effect, or another doubt; inactive = no such curve, though single readings can be large; an effect the other way counts as inactive or inconclusive.

SMILES	Nrf2 inh	LDHA inh	ALOX12 inh	ERG Ets-DNA blk	A549 viability	Nrf2 activator
O=C(CSc1nnc2scc(-c3ccccc3)n12)Nc1nsc(-c2ccccc2)n1	16µM	-	?	-	-	-
CC(C)=C1C(=O)NN(c2ccc(F)c(Cl)c2)C1=O	-	-	10µM	-	-	-
CCN(C(=O)Cn1nc(Cc2cccnc2)c2ccccc2c1=O)c1cc(C)ccc1C	18µM	-	-	-	-	-
COc1ccc([C@H]2N[C@]3(CCCN(Cc4cccn4C)C3=O)[C@H]3C(=O)N(C)C(=O)[C@@H]23)cc1	.	-	11.2µM	.	.	-
CCC(/C=N/NC(N)=O)=C\c1ccccc1	.	-	-	.	.	.
O=C(Nc1ccccc1C(F)(F)F)c1ccccc1	.	-	-	.	.	.
COC(=O)c1cc(=O)n(Cc2cccs2)c(=Nc2ccc(F)cc2)s1	-	-	-	-	-	-
CCN(CC)c1ccc2cc(C(C)=O)c(=O)oc2c1	?	-	-	-	?	-
Cc1sc(N2CCOCC2)nc1-c1ccc(NS(C)(=O)=O)cc1	.	-	35µM	.	.	.
O=C(Nc1cccc2cccnc12)c1cc(-c2ccccc2)nc2ccccc12	.	-	-	.	.	.
COC(=O)CCC(=O)Nc1sc(Cc2ccccc2)c(C)c1C(N)=O	-	-	20µM	-	-	-
CCOC(=O)c1sc2nc(C)nc(NCc3ccc(Cl)cc3)c2c1C	18µM	-	-	-	-	-
CCOc1cccc(OCCOCCNC(C)(C)C)c1	-	-32.4	?	.	-	-
O=C(c1cccs1)N1CCCC(N2CCN(c3cccc(C(F)(F)F)c3)CC2)C1 (stereo not given)	21µM	-	-	-	-	-
Cc1ccc(SCc2cc(=O)[nH]c(N3CCN(c4cccc(C(F)(F)F)c4)CC3)n2)cc1	.	-	-	.	.	.
COc1ccc(Cn2c(=O)[nH]c3cc(C(=O)N4CCN(c5cc(C)ccc5C)CC4)ccc3c2=O)cc1	-[9.27 µM]	-	-	-	-	-
COc1ccc2c(Cl)c(C(=O)NN)sc2c1	15µM	-	-	.	-	-
Cc1cc(NC(=O)C(C)OC(=O)c2cc3c(s2)CCC3)no1 (stereo not given)	.	-	?	.	.	.
COc1ccc2[nH]c(=O)c(CCC(=O)O)cc2c1	.	.	-	.	.	.
CCNC(=O)Cn1c(CO)cnc1SCC(=O)Nc1c(C)cc(C)cc1C	.	-	-	.	.	.
COc1ccc2c(c1)C=C(CN1CCC(CO)(CCc3ccccc3)CC1)CO2	-	-	-	-	-	-
N#Cc1nc(C2CC2)oc1N1CCN(CC2CCCCC2)CC1	.	-	-	.	.	.
C=C(C)Cn1c(N2CCOCC2)nc2c1c(=O)[nH]c(=O)n2C	.	-	-	.	.	.
Cc1ccc2cccc(NC(=O)c3ccc(-c4ccc(Br)cc4)o3)c2n1	-	-	-	-	-	-
CCC1CCCCN1S(=O)(=O)c1ccc(C(=O)Nc2nnc(-c3cccs3)o2)cc1 (stereo not given)	5µM	-	.	-	?	-
SMILES	Nrf2 inh	LDHA inh	ALOX12 inh	ERG Ets-DNA blk	A549 viability	Nrf2 activator
CC(C)=CCC/C(C)=C/CNC(=O)C[C@H]1C[C@H](C(=O)N(C(C)C)C(C)C)[C@@]2(C)c3[nH]c4cc(CCC(=O)N(C)C)ccc4c3CCN2C1=O	21µM	-	?	-	-	-
O=C1c2cccc(OCc3ccc(F)cc3)c2CCN1Cc1ccc(F)cc1	16.4µM	-	-	-	-	-
Cc1c(-c2ccccc2)c(=O)oc2cc(OS(C)(=O)=O)ccc12	.	-	?	.	.	.
Cc1nnsc1S(=O)(=O)c1ccccc1	8.2µM	-	-	-	-	-
Cc1ccsc1C(=O)OCC(=O)NC(=O)NC1CCCCC1	.	-	-	.	.	.
Cc1ccc(-c2nnc(NC3CCCCC3)c3ccccc23)cc1S(=O)(=O)N1CCN(C)CC1	23.1µM	-	-	.	?	-
CCOC(=O)N1CCC(NC(=O)CSCc2nc(-c3cccc(OC)c3)oc2C)CC1	18µM	-	-	-	-	-
COc1ccccc1CCC(=O)N1CCC2(CC1)NC(=O)N(c1ccc(F)cc1)N2	.	.	3.16µM	.	.	.
CC(OC(=O)c1snc(C(=O)NC2CCCCC2)c1N)C(=O)NC(C)(C)C (stereo not given)	11µM	-	-	-	-	-
Cc1ccc(SCc2cc(=O)oc3c(C)c(C)ccc23)cc1	.	-	?	.	.	.
Cc1ccc(/C=C2\SC(=S)N(CCCC(=O)Nc3ccc(O)cc3)C2=O)cc1	16µM	-	-	-	-	-
CN(C)C(CNC(=O)/C=C/c1ccccc1)c1ccsc1 (stereo not given)	.	-	-	.	.	.
COc1cc(C)cc2oc(=O)c(CC(=O)NCCCOC(C)C)c(C)c12	.	-	-	.	.	.
C[C@H](NC[C@H](O)CP(=O)(O)Cc1ccccc1)c1ccc(Cl)c(Cl)c1	.	.	20µM!	.	.	.
O=C(CN1C2CCCC1CC(NC(=O)C1CCCCC1)C2)Nc1ccccc1C(F)(F)F (stereo not given)	23µM	-	-	-	-	-
COc1ccccc1-n1c(-c2ccccc2)c[nH]c1=S	-	-	?	-	-	-
CC(=O)c1cc(NC(=O)c2ccccc2)c(=O)oc1C	-	-	-	-[15.4 µM]	-	13µM
COc1ccccc1C(=O)NCCn1cc(SCC(=O)Nc2ccccc2F)c2ccccc21	23.1µM	-	-	-	-	-
CCN1C(=O)/C(=C/c2cnn(CC)c2C)SC1=S	-	-	-	-	-	-
CCN(CC)CCOc1cccc(C(C)C)c1	-	-	?	-	-	-
COc1ccc(-n2ccn(CC(=O)Nc3c(C)cc(C)cc3C)c2=O)cc1	.	-	-	.	.	.
Cc1ccc(CN[C@@H]2CO[C@H](CNS(=O)(=O)c3ccc(C)cc3)[C@H]2O)cc1	.	.	28.2µM	.	.	.
CC(C)(C)c1ccc(C(=O)Nc2cccc(C(=O)N3CCOCC3)c2)cc1	8.2µM	-	-	-	?	-
CCCCn1c(=O)n(CC(=O)Nc2cccc(C(C)=O)c2)c(=O)c2c1ncn2Cc1ccco1	.	-	?	.	.	.
CC1(CCc2ccccc2)NC(=S)N(c2ccccc2)N1 (stereo not given)	-	-	1µM	-	-	-
CCOc1ccc(C(N)=S)cc1	.	-	14.1µM	.	.	.
COCCn1c(-c2ccc(OC(F)(F)C(F)C(F)(F)F)cc2)nc2c1c(=O)[nH]c(=O)n2CC(C)C (stereo not given)	18µM	-	-	-	-	-
